In PubChem BioAssay (NCI):
Values joined by “and” are separate entries in the source; they are usually repeats but may differ in a detail not shown here. Equal values may be shown once. Compounds without any hit were thinned out: in the full panel of roughly 83,000, 20% have a hit.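 Plates (96-well) were seeded with cells, treated with compound at one concentration, and incubated for 48 hours before percent growth was determined.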 Active and inactive are the calls of the source. How the source made its calls: active means growth percent below 10; inactive means the rest.

Key:
Experiment in all cases: NCI-60 one-dose screen, 48 h (100 = growth as untreated, 0 = no growth, -100 = all killed)
Details in all cases: 10 µM unless noted
SR leukemia = system: SR leukemia
RPMI-8226 leukemia = system: RPMI-8226 leukemia
OVCAR-8 ovarian = system: OVCAR-8 ovarian
OVCAR-5 ovarian = system: OVCAR-5 ovarian
OVCAR-4 ovarian = system: OVCAR-4 ovarian
SK-OV-3 ovarian = system: SK-OV-3 ovarian
IGROV1 ovarian = system: IGROV1 ovarian
OVCAR-3 ovarian = system: OVCAR-3 ovarian
HS 578T breast = system: HS 578T breast
NCI/ADR-RES ovarian = system: NCI/ADR-RES ovarian
T-47D breast = system: T-47D breast
BT-549 breast = system: BT-549 breast
MDA-MB-435 melanoma = system: MDA-MB-435 melanoma
SW-620 colon = system: SW-620 colon
MCF7 breast = system: MCF7 breast
HCT-116 colon = system: HCT-116 colon
HCC-2998 colon = system: HCC-2998 colon
KM12 colon = system: KM12 colon

## O=C(NCCCN1CCCCC1)c1ccc(-c2nc3ccc4[nH]ncc4c3c3c2CCCC3)cc1
SR leukemia
  growth: -18.3% (active)
RPMI-8226 leukemia
  growth: 29.9% (inactive)
OVCAR-8 ovarian
  growth: 62% (inactive)
OVCAR-5 ovarian
  growth: 94.6% (inactive)
OVCAR-4 ovarian
  growth: 54.3% (inactive)
SK-OV-3 ovarian
  growth: 24.9% (inactive)
IGROV1 ovarian
  growth: 29.2% (inactive)
OVCAR-3 ovarian
  growth: 67.5% (inactive)
HS 578T breast
  growth: 14.4% (inactive)
NCI/ADR-RES ovarian
  growth: 85.2% (inactive)
T-47D breast
  growth: 86.9% (inactive)
BT-549 breast
  growth: 31.4% (inactive)
MDA-MB-435 melanoma
  growth: 26.7% (inactive)
SW-620 colon
  growth: 24.5% (inactive)
MCF7 breast
  growth: 31.8% (inactive)
HCT-116 colon
  growth: 16.8% (inactive)
HCC-2998 colon
  growth: 76% (inactive)
KM12 colon
  growth: 20.6% (inactive)

## O=C1C(Nc2ccc(Cl)cc2)=C(I)C(=O)c2ncccc21
SR leukemia
  growth: 4.45% (active)
RPMI-8226 leukemia
  growth: -2.24% (active)
OVCAR-8 ovarian
  growth: -65.1% (active)
OVCAR-5 ovarian
  growth: 60.4% (inactive)
OVCAR-4 ovarian
  growth: -91.4% (active)
SK-OV-3 ovarian
  growth: 83.3% (inactive)
IGROV1 ovarian
  growth: -76.2% (active)
OVCAR-3 ovarian
  growth: -88.3% (active)
HS 578T breast
  growth: 39.9% (inactive)
NCI/ADR-RES ovarian
  growth: -0.0242% (active)
T-47D breast
  growth: -34.2% (active)
BT-549 breast
  growth: 53.3% (inactive)
MDA-MB-435 melanoma
  growth: -80.5% (active)
SW-620 colon
  growth: -27% (active)
MCF7 breast
  growth: -34.3% (active)
HCT-116 colon
  growth: -57.3% (active)
HCC-2998 colon
  growth: 79.5% (inactive)
KM12 colon
  growth: 39.8% (inactive)

## COc1nc2ccc(C)cc2cc1/C=[N+](\[O-])c1ccccc1
SR leukemia
  growth: 39.9% (inactive)
RPMI-8226 leukemia
  growth: 69.1% (inactive)
OVCAR-8 ovarian
  growth: 95.3% (inactive)
OVCAR-5 ovarian
  growth: 92.6% (inactive)
OVCAR-4 ovarian
  growth: 83.7% (inactive)
SK-OV-3 ovarian
  growth: 79.9% (inactive)
IGROV1 ovarian
  growth: 75.2% (inactive)
OVCAR-3 ovarian
  growth: 96.6% (inactive)
HS 578T breast
  growth: 91% (inactive)
NCI/ADR-RES ovarian
  growth: 81.1% (inactive)
T-47D breast
  growth: 66.5% (inactive)
BT-549 breast
  growth: 95.8% (inactive)
MDA-MB-435 melanoma
  growth: 96.9% (inactive)
SW-620 colon
  growth: 49.9% (inactive)
MCF7 breast
  growth: 58.6% (inactive)
HCT-116 colon
  growth: 15.1% (inactive)
HCC-2998 colon
  growth: 98.2% (inactive)
KM12 colon
  growth: 90.5% (inactive)

## Nc1ccc(/C=N/Nc2ccnc3c(N)cccc23)c2cccnc12
SR leukemia
  growth: -28.2% (active)
RPMI-8226 leukemia
  growth: -30.3% (active)
OVCAR-8 ovarian
  growth: -30% (active)
OVCAR-5 ovarian
  growth: 13.9% (inactive)
OVCAR-4 ovarian
  growth: -51.4% (active)
SK-OV-3 ovarian
  growth: 97.2% (inactive)
IGROV1 ovarian
  growth: 88.4% (inactive)
OVCAR-3 ovarian
  growth: -85.5% (active)
HS 578T breast
  growth: -17% (active)
NCI/ADR-RES ovarian
  growth: 9.25% (active)
T-47D breast
  growth: -39.5% (active)
BT-549 breast
  growth: -37.2% (active)
MDA-MB-435 melanoma
  growth: -84.1% (active)
SW-620 colon
  growth: -28.3% (active)
MCF7 breast
  growth: -47.1% (active)
HCT-116 colon
  growth: -93.1% (active)
HCC-2998 colon
  growth: 41.5% (inactive)
KM12 colon
  growth: 0.438% (active)

## CN(C)CC1(C)Cc2ccsc2C1O (stereo not given)
SR leukemia
  growth: 102% (inactive) and 83.2% (inactive)
RPMI-8226 leukemia
  growth: 106% (inactive) and 98.8% (inactive)
OVCAR-8 ovarian
  growth: 110% (inactive) and 105% (inactive)
OVCAR-5 ovarian
  growth: 101% (inactive) and 105% (inactive)
OVCAR-4 ovarian
  growth: 113% (inactive) and 100% (inactive)
SK-OV-3 ovarian
  growth: 109% (inactive) and 104% (inactive)
IGROV1 ovarian
  growth: 123% (inactive) and 110% (inactive)
OVCAR-3 ovarian
  growth: 127% (inactive) and 105% (inactive)
HS 578T breast
  growth: 129% (inactive)
NCI/ADR-RES ovarian
  growth: 106% (inactive) and 103% (inactive)
T-47D breast
  growth: 113% (inactive) and 100% (inactive)
BT-549 breast
  growth: 113% (inactive) and 102% (inactive)
MDA-MB-435 melanoma
  growth: 111% (inactive) and 107% (inactive)
SW-620 colon
  growth: 105% (inactive) and 112% (inactive)
MCF7 breast
  growth: 110% (inactive) and 105% (inactive)
HCT-116 colon
  growth: 115% (inactive) and 104% (inactive)
HCC-2998 colon
  growth: 107% (inactive) and 103% (inactive)
KM12 colon
  growth: 116% (inactive) and 106% (inactive)

## COc1ccccc1/C=C/C(=O)/C=C/c1ccccc1OC
SR leukemia
  growth: 16.2% (inactive) and 7.78% (active)
RPMI-8226 leukemia
  growth: 7.24% (active) and 1.3% (active)
OVCAR-8 ovarian
  growth: -25.9% (active) and 16.5% (inactive)
OVCAR-5 ovarian
  growth: -15.7% (active) and -6.94% (active)
OVCAR-4 ovarian
  growth: 20.6% (inactive) and 13% (inactive)
SK-OV-3 ovarian
  growth: 5.47% (active) and 14.6% (inactive)
IGROV1 ovarian
  growth: -53.8% (active) and -46.1% (active)
OVCAR-3 ovarian
  growth: -29.1% (active) and -36.7% (active)
HS 578T breast
  growth: -0.48% (active) and 50.4% (inactive)
NCI/ADR-RES ovarian
  growth: -2.31% (active) and 18.6% (inactive)
T-47D breast
  growth: -41.1% (active) and 4.16% (active)
BT-549 breast
  growth: -51.9% (active) and -30.6% (active)
MDA-MB-435 melanoma
  growth: -30.8% (active)
SW-620 colon
  growth: -27.1% (active) and -20% (active)
MCF7 breast
  growth: 5.62% (active) and 17.9% (inactive)
HCT-116 colon
  growth: -81.7% (active) and -87.1% (active)
HCC-2998 colon
  growth: -84% (active) and 2.03% (active)
KM12 colon
  growth: -60% (active) and -45.2% (active)

## COc1c(O)c(O)cc2c3c(oc12)CC(c1ccc2c(c1)OCO2)CC3=O (stereo not given)
SR leukemia
  growth: 45.2% (inactive)
RPMI-8226 leukemia
  growth: 62.5% (inactive)
OVCAR-8 ovarian
  growth: 63% (inactive)
OVCAR-5 ovarian
  growth: 116% (inactive)
OVCAR-4 ovarian
  growth: 80.5% (inactive)
SK-OV-3 ovarian
  growth: 90.1% (inactive)
IGROV1 ovarian
  growth: 54.5% (inactive)
OVCAR-3 ovarian
  growth: 63.8% (inactive)
HS 578T breast
  growth: 93.8% (inactive)
NCI/ADR-RES ovarian
  growth: 67% (inactive)
T-47D breast
  growth: 43.8% (inactive)
BT-549 breast
  growth: 56.2% (inactive)
MDA-MB-435 melanoma
  growth: 39.8% (inactive)
SW-620 colon
  growth: 38.7% (inactive)
MCF7 breast
  growth: 35.5% (inactive)
HCT-116 colon
  growth: 32.1% (inactive)
HCC-2998 colon
  growth: 92.9% (inactive)
KM12 colon
  growth: 66% (inactive)

## CN1C(=O)/C(=C/c2ccc(C(=O)Nc3ncc(Cc4ccccc4Cl)s3)cc2)SC1=S
SR leukemia
  growth: 35.7% (inactive)
RPMI-8226 leukemia
  growth: 73.3% (inactive)
OVCAR-8 ovarian
  growth: 79.3% (inactive)
OVCAR-5 ovarian
  growth: 70.5% (inactive)
OVCAR-4 ovarian
  growth: 69.6% (inactive)
SK-OV-3 ovarian
  growth: 80.5% (inactive)
IGROV1 ovarian
  growth: 78.8% (inactive)
OVCAR-3 ovarian
  growth: 93.3% (inactive)
HS 578T breast
  growth: 65.8% (inactive)
NCI/ADR-RES ovarian
  growth: 71.6% (inactive)
T-47D breast
  growth: 63.4% (inactive)
BT-549 breast
  growth: 69.5% (inactive)
MDA-MB-435 melanoma
  growth: -18.5% (active)
SW-620 colon
  growth: 62% (inactive)
MCF7 breast
  growth: 61.8% (inactive)
HCT-116 colon
  growth: 63.6% (inactive)
HCC-2998 colon
  growth: 77.5% (inactive)
KM12 colon
  growth: 46.1% (inactive)

## COC(=O)c1c2c(c(C)[n+]([O-])c1C)C(=O)C(NCCN1CCOCC1)=CC2=O
SR leukemia
  growth: 66.9% (inactive)
RPMI-8226 leukemia
  growth: 91.9% (inactive)
OVCAR-8 ovarian
  growth: 61.7% (inactive)
OVCAR-5 ovarian
  growth: 89.1% (inactive)
OVCAR-4 ovarian
  growth: 35.4% (inactive)
SK-OV-3 ovarian
  growth: 103% (inactive)
IGROV1 ovarian
  growth: 63.4% (inactive)
OVCAR-3 ovarian
  growth: 5.12% (active)
HS 578T breast
  growth: 101% (inactive)
NCI/ADR-RES ovarian
  growth: 91.7% (inactive)
T-47D breast
  growth: 80.6% (inactive)
BT-549 breast
  growth: 91.4% (inactive)
MDA-MB-435 melanoma
  growth: 49.9% (inactive)
SW-620 colon
  growth: 64.3% (inactive)
MCF7 breast
  growth: 55.9% (inactive)
HCT-116 colon
  growth: 28.3% (inactive)
HCC-2998 colon
  growth: 74.1% (inactive)
KM12 colon
  growth: 71.6% (inactive)

## COC(=O)c1nc(-c2ccc(C)cc2)oc1Sc1ccc(C)cc1
SR leukemia
  growth: 76.1% (inactive)
RPMI-8226 leukemia
  growth: 81.4% (inactive)
OVCAR-8 ovarian
  growth: 98.5% (inactive)
OVCAR-5 ovarian
  growth: 97.8% (inactive)
OVCAR-4 ovarian
  growth: 101% (inactive)
SK-OV-3 ovarian
  growth: 92.1% (inactive)
IGROV1 ovarian
  growth: 110% (inactive)
OVCAR-3 ovarian
  growth: 108% (inactive)
HS 578T breast
  growth: 108% (inactive)
NCI/ADR-RES ovarian
  growth: 108% (inactive)
T-47D breast
  growth: 72.9% (inactive)
BT-549 breast
  growth: 101% (inactive)
MDA-MB-435 melanoma
  growth: 103% (inactive)
SW-620 colon
  growth: 103% (inactive)
MCF7 breast
  growth: 93.7% (inactive)
HCT-116 colon
  growth: 99.4% (inactive)
HCC-2998 colon
  growth: 110% (inactive)
KM12 colon
  growth: 98.6% (inactive)
